Among the data in ChEMBL document CHEMBL1961873, “Compounds: GSK PKIS; Assays: Nanosyn kinase panel” (2012) are inhibition values, retold here.

Assay [1] concerns the target Ribosomal protein S6 kinase alpha-6 (Homo sapiens) (UniProt Q9UK32). The following applies: at 1 µM.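 Also: each value is a mean inhibition of RSK4 from a GSK PKIS panel screen.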
Assay [2] has as its target T1, Serine/threonine-protein kinase Sgk1 (Homo sapiens) (UniProt O00141).
T1 sequence (whole entry): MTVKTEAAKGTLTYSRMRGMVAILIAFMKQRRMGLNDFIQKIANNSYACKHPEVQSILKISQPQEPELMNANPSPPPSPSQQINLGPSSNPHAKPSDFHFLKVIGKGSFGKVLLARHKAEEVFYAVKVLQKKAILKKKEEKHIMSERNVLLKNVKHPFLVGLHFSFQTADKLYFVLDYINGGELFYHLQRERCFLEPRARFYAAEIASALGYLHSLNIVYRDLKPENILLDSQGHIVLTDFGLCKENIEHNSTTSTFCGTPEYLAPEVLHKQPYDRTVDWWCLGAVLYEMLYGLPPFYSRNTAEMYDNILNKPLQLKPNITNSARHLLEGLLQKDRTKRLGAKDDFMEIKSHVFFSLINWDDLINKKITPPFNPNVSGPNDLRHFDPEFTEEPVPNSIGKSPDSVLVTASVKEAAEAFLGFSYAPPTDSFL
The conditions noted are these: at 0.1 µM.

Assay [3] addresses T1, Serine/threonine-protein kinase Sgk1 (Homo sapiens). The conditions noted are these: at 1 µM.
Assay [4] addresses T2, Serine/threonine-protein kinase Sgk2 (Homo sapiens) (UniProt Q9HBY8).
T2 sequence (whole entry): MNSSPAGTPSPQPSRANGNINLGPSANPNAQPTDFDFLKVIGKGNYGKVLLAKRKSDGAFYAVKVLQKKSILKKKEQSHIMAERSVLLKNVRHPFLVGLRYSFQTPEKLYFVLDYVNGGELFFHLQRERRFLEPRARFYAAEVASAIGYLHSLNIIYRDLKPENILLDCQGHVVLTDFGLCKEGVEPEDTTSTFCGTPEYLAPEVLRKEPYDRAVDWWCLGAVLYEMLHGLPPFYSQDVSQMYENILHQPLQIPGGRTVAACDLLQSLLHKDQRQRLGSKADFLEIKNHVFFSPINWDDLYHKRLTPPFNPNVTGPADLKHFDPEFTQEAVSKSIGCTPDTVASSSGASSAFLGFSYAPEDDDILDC
The conditions noted are these: at 0.1 µM.

Assay [5] deals with T2, Serine/threonine-protein kinase Sgk2 (Homo sapiens). The conditions noted are these: at 1 µM.
For assay [6], the target named is T3, Serine/threonine-protein kinase Sgk3 (Homo sapiens) (UniProt Q96BR1).
T3 sequence (whole entry): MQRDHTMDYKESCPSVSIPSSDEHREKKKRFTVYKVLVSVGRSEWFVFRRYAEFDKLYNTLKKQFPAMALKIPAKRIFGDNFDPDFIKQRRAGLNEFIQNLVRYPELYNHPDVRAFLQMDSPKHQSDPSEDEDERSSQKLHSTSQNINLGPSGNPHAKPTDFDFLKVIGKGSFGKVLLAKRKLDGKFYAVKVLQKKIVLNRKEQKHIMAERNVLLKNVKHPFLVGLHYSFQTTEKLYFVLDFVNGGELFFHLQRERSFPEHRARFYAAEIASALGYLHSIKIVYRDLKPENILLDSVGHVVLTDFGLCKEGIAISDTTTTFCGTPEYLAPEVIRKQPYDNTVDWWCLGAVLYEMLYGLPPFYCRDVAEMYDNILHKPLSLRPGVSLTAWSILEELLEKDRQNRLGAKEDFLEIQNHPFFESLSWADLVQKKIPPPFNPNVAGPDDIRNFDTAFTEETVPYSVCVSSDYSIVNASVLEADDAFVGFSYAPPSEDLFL
The following applies: at 0.1 µM.

Assay [7] has as its target T3, Serine/threonine-protein kinase Sgk3 (Homo sapiens). The conditions noted are these: at 1 µM.
For assay [8], the target named is 5'-AMP-activated protein kinase catalytic subunit alpha-1 (Homo sapiens) (UniProt Q13131). The following applies: at 0.1 µM.
For assay [9] the target is unchanged. The following applies: at 1 µM.
For assay [10], the target named is 5'-AMP-activated protein kinase catalytic subunit alpha-2 (Homo sapiens) (UniProt P54646). The following applies: at 0.1 µM.
For assay [11] the target is unchanged. The conditions noted are these: at 1 µM.
Assay [12] deals with T4, NUAK family SNF1-like kinase 1 (Homo sapiens) (UniProt O60285).
T4 sequence (whole entry): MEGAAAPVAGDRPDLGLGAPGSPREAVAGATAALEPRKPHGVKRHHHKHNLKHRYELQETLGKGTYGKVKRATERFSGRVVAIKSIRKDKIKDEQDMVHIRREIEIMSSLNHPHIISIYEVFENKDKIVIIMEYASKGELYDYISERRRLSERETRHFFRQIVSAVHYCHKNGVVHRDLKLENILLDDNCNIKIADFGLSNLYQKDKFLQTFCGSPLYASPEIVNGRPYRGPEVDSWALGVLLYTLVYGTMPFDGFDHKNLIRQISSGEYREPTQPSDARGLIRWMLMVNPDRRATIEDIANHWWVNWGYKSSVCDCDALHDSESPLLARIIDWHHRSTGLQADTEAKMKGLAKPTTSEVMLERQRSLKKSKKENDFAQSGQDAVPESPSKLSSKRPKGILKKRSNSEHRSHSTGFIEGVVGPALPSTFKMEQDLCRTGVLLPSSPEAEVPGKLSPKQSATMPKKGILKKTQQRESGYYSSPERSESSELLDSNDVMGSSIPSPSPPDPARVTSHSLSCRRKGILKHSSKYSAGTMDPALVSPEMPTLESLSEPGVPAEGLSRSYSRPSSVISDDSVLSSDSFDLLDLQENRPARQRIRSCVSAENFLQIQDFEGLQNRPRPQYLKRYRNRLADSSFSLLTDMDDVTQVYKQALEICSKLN
The following applies: at 0.1 µM.

The target of assay [13] is T4, NUAK family SNF1-like kinase 1 (Homo sapiens). The conditions noted are these: at 1 µM.
In assay [14] the target is T5, Serine/threonine-protein kinase BRSK1 (Homo sapiens) (UniProt Q8TDC3).
T5 sequence (whole entry): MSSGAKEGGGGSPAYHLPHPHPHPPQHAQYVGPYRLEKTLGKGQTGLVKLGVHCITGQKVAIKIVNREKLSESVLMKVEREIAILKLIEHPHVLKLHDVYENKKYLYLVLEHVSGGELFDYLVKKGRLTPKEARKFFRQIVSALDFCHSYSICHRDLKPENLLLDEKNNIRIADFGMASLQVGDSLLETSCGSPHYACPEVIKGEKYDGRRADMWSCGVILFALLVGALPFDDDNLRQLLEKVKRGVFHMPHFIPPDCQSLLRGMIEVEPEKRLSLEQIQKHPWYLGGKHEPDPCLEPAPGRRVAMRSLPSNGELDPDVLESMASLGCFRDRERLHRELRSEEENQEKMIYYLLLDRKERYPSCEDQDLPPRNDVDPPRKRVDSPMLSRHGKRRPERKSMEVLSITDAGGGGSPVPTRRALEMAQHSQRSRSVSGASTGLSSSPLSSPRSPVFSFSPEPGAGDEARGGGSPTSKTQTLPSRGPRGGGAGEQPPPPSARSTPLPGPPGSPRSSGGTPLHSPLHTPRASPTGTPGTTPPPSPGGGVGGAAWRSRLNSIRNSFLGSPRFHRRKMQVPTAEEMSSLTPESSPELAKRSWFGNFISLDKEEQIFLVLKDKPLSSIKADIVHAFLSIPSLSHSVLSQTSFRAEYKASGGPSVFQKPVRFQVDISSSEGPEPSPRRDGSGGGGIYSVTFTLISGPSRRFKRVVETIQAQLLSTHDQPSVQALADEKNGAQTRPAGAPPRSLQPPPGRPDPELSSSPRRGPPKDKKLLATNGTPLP
The following applies: at 0.1 µM.

In assay [15] the target is T5, Serine/threonine-protein kinase BRSK1 (Homo sapiens). The following applies: at 1 µM.
For assay [16], the target named is T6, Serine/threonine-protein kinase BRSK2 (Homo sapiens) (UniProt Q8IWQ3).
T6 sequence (whole entry): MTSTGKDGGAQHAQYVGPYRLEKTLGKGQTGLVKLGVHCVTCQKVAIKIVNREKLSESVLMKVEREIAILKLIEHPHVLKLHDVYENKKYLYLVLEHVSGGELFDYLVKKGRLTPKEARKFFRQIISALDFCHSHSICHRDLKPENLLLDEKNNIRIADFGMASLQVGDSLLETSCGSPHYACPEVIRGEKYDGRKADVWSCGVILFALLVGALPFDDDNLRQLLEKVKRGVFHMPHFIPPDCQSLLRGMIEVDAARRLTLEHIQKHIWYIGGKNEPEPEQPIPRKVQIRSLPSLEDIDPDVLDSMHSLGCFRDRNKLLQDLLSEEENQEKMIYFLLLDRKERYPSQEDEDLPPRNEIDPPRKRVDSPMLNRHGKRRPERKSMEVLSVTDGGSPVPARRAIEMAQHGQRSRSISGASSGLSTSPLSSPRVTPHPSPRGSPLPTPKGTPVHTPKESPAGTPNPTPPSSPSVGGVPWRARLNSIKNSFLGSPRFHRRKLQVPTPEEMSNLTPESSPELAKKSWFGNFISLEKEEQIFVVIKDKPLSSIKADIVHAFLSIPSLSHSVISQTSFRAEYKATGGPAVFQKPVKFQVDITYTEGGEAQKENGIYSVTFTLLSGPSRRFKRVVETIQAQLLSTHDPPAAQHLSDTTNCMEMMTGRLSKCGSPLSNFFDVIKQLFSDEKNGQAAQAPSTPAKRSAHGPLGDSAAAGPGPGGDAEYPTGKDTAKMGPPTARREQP
The following applies: at 0.1 µM.

In assay [17] the target is T6, Serine/threonine-protein kinase BRSK2 (Homo sapiens). The conditions noted are these: at 1 µM.
For assay [18], the target named is Calcium/calmodulin-dependent protein kinase type 1D (Homo sapiens) (UniProt Q8IU85). The following applies: at 0.1 µM.
Assay [19] has the same target. The following applies: at 1 µM.
The target of assay [20] is Calcium/calmodulin-dependent protein kinase type II subunit alpha (Homo sapiens) (UniProt Q9UQM7). The following applies: at 0.1 µM.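 Also: reported values are averages (mean inhibition of CAMK2A).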

SMILES strings stand for the structures.

Sequence of Calcium/calmodulin-dependent protein kinase type 1D (Homo sapiens) (Q8IU85 whole entry, looked up): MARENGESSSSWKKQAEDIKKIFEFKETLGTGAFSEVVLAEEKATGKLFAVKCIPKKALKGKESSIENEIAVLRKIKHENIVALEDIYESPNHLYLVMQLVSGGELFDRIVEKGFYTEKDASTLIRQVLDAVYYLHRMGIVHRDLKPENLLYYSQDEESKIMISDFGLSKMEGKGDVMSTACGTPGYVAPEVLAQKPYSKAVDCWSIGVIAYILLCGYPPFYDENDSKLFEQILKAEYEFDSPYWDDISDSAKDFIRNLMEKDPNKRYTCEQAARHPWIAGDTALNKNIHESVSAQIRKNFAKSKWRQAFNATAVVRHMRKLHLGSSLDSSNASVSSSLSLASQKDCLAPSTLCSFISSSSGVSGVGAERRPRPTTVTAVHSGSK
Sequence of Ribosomal protein S6 kinase alpha-6 (Homo sapiens) (Q9UK32 whole entry): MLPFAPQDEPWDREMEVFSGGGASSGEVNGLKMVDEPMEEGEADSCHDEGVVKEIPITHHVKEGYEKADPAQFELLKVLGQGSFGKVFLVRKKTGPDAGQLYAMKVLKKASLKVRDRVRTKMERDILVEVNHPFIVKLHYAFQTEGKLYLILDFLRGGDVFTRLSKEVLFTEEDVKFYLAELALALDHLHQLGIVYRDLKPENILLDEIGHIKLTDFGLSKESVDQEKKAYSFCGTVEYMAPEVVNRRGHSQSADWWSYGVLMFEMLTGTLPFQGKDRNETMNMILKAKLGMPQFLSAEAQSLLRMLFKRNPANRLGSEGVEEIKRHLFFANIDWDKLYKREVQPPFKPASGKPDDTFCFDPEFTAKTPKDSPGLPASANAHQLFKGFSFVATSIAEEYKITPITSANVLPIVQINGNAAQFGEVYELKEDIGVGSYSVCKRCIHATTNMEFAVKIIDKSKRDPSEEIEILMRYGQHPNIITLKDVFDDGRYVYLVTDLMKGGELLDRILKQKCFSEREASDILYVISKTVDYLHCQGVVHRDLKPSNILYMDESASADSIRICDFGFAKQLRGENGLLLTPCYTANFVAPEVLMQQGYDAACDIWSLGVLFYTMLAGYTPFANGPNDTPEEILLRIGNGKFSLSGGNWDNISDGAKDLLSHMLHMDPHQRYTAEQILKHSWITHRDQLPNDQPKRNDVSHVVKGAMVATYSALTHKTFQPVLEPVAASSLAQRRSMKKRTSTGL
Sequence of Calcium/calmodulin-dependent protein kinase type II subunit alpha (Homo sapiens) (Q9UQM7 whole entry): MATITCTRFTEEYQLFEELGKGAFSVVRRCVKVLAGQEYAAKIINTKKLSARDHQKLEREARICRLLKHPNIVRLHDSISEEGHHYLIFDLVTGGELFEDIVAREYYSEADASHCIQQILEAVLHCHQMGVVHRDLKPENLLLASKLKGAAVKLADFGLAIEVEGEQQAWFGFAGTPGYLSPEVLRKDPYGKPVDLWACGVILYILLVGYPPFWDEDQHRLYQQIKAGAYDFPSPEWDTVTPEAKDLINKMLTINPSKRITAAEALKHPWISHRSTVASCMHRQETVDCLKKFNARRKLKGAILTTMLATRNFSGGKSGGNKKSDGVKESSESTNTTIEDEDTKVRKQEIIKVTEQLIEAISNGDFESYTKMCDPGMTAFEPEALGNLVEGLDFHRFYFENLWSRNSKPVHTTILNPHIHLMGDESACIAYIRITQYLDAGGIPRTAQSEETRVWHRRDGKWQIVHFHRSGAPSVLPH
Sequence of 5'-AMP-activated protein kinase catalytic subunit alpha-2 (Homo sapiens) (P54646 whole entry, looked up): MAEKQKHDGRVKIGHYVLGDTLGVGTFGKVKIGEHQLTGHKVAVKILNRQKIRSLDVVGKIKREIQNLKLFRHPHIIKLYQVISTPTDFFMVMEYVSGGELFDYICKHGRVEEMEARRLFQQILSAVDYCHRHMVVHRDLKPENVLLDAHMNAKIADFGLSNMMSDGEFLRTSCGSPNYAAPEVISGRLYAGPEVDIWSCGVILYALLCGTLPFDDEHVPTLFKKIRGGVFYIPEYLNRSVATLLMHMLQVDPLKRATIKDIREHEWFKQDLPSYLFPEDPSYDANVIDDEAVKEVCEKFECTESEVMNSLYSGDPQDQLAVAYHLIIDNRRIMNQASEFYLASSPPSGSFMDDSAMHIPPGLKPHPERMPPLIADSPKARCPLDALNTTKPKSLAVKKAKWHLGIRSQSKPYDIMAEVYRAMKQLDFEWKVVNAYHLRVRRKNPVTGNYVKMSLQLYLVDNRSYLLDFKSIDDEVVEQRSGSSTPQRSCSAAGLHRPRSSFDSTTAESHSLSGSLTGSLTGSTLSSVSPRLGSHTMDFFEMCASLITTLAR
Sequence of 5'-AMP-activated protein kinase catalytic subunit alpha-1 (Homo sapiens) (Q13131 whole entry, looked up): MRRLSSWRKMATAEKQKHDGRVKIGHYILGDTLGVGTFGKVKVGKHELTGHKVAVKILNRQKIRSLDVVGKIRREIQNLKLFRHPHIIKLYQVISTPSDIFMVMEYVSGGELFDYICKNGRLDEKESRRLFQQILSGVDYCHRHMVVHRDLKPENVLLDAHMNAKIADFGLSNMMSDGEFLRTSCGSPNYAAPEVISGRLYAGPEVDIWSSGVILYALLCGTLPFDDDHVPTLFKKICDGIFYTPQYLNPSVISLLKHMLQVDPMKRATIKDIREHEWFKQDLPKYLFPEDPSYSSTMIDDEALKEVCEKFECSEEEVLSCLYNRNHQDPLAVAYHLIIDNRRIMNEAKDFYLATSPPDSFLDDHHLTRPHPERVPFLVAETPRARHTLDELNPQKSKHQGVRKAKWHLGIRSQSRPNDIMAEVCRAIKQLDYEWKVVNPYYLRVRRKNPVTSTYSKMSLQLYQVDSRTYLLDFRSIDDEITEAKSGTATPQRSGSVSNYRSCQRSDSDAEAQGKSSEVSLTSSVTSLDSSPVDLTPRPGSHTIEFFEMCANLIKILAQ

Turning to `CC(C)=Cc1cccc2c1/C(=N/Nc1ccc(S(N)(=O)=O)cc1)C(=O)N2`, the inhibition in assay [1] was 13.6%; in assay [2] it was 0.34%; in assay [3], 5.74%; in assay [4] it was -2.99%; in assay [5] it was 3.04%; in [6], 0.02%. Besides, the inhibition in [7] was found to be 0.72%; in assay [8] it was 13.9%; in assay [9] it was 56.6%; in assay [10], 3.74%; in assay [11] it was 40.2%; in assay [12], 80.3%. The inhibition in assay [13] was 87.3%; in assay [14] it was 7.32%; in assay [15] it was 45%; in assay [16], 14.6%; in [17] it was 58.2%; in assay [18], 0.31%. In addition, the results for the inhibition in [19] and in [20] were 1.3% and 2.92%, respectively.
Consider `Nc1ncnc2occ(-c3ccc(NC(=O)Nc4cccc(C(F)(F)F)c4)cc3)c12`, for which the inhibition in assay [1] amounted to 9.85%; in assay [2], 4.14%; in assay [3] it was 3.96%; in assay [4], 3.57%; in assay [5] it was 4.73%; in assay [6], 6.15%. Besides, the inhibition in assay [7] amounted to 2.94%; in [8] it was 1.82%; in assay [9], 5.16%; in assay [10], 2.97%; in assay [11], 5.34%; in assay [12] it was 1.07%. The inhibition amounted to 8.04% in [13]; 0.85% in [14]; 10.2% in [15]; 5.5% in [16]; 9.75% in [17]; 0.29% in assay [18]. The inhibition in assay [19] was determined as 7.97%; in [20] it was 2.71%.
Take `Cc1cccc(-c2n[nH]cc2-c2ccc3ncccc3n2)n1`: the inhibition amounted to 1.71% in assay [1]; 0.86% in assay [2]; 1.34% in [3]; 0.23% in assay [4]; 0.54% in assay [5]; 0.78% in assay [6]. Moreover, the inhibition was -0.02% in [7]; 1.82% in assay [8]; 0.12% in assay [9]; 0.85% in [10]; 1.54% in [11]; 0.78% in [12]. The inhibition in assay [13] came out at 4.74%; in assay [14], 0.22%; in assay [15], 1.97%; in assay [16] it was 2.17%; in assay [17] it was 2.14%; in assay [18], 0.56%. The inhibition in assay [19] was 1.08%; in [20], -1.03%.
Consider `COc1cccc(-n2ncc3c(N/N=C/c4cccc(F)c4)ncnc32)c1`, for which the inhibition in assay [1] was 3.07%; in assay [2], 1.3%; in assay [3] it was 2.87%; in assay [4] it was -1.45%; in assay [5] it was 0.6%; in [6], -0.55%. Also, the inhibition in [7] was determined as 0.75%; in assay [8], 2.52%; in assay [9], 5.15%; in assay [10] it was 4.7%; in assay [11], 6.48%; in assay [12], 3.92%. Further, the inhibition in assay [14] came out at 2.83%; in assay [15], 13.7%; in assay [16], 2.69%; in assay [17] it was 20.5%; in assay [18] it was 0.51%; in assay [19], 1.96%. Besides, in assay [20], the inhibition was 1.19%.

As usually defined, the inhibition is the change of the read-out against control, counted positive when it falls.
